Gli-Sufu block: Gli-Sufu pathway antagonists, primary screen, luciferase luminescence, Sufu-KO-LIGHT cells, uHTS; 340,000 compounds, 0.74% hits; Sufu-KO-LIGHT fibroblasts, Gli luciferase reporter luminescence; inhibition, % at 5 µM;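 active means inhibition above about 55%, limit read from the data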
Jurkat NFkB inh: inhibitors of induced NF-kB luciferase reporter, primary screen, TCR NF-kB activation inhibitor project, cell-based, luminescence, uHTS | AID 435003, 2010 | 330,000 compounds, 0.53% hits | Jurkat, PMA/ionomycin-induced NF-kB luciferase reporter | inhibition, % at 4 µM; in the data active means inhibition above about 50%
Shn3 inh set2: reduction of Shn3 3'UTR firefly luciferase signal, primary screen, Schnurri-3 inhibitor project, cell-based, Clone20 osteoblasts, set 2 | 360,000 compounds, 0.52% hits | inhibition, % at 12.5 µM | Clone20 osteoblast Shn3 3'UTR firefly luciferase, 24 h | AID 588674, 2011;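 active means mean inhibition of at least 75% with every replicate also reaching 75%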
Mdm2 MdmX PPI: inhibitors of human Mdm2-MdmX association, primary screen, cell-based, luminescence, split luciferase, SaOS-2, uHTS. SaOS-2 split-luciferase Mdm2/MdmX complementation. inhibition, % at 8 µM. 330,000 compounds, 3% hits. AID 485346, 2010;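 active means inhibition of at least 50% at 8 µM in the primary screen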
697 NFkB inh: inhibitors of PMA/ionomycin-induced NF-kB reporter, 697 cells, primary screen, B-cell NF-kB inhibitor project, cell-based, luminescence, uHTS; AID 435022, 2010; inhibition, % at 4 µM; 330,000 compounds, 0.33% hits; 697 B-cell NF-kB luciferase reporter, 16 h; in the data active means inhibition above about 35%
Mdm2-MdmX conf: Mdm2-MdmX complex disruptors, retested hits, confirmation, luminescence, single concentration. 10,000 compounds, 55% hits. AID 489028, 2010. shares compounds with Mdm2 MdmX PPI. Mdm2-MdmX binding, luminescent assay. inhibition, % at 8 µM; in the data active means inhibition above about 40%
FLuc counter: full-length luciferase signal inhibition, confirmation, counter-screen for Mdm2/MdmX interaction inhibitor project, cell-based, single concentration, SaOS-2. shares compounds with Mdm2 MdmX PPI. SaOS-2 full-length luciferase counterscreen, luminescence. inhibition, % at 8 µM. 6,200 compounds, 77% hits. AID 504607, 2011;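 active means mean inhibition at 8 µM reaching about 37%, which flags the compound as non-specific, limit read from the data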;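 further: p53-null SaOS-2 cells with luciferase driven by a doxycycline-inducible promoter; compound on cells about two nights before reading with doxycycline added after day one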
A number is an active result; 0 = inactive; - = no result shown. A selection: hits, their analogues and other compounds. The true share with any hit is near 3.8%.

SMILES	Gli-Sufu block	Jurkat NFkB inh	Shn3 inh set2	Mdm2 MdmX PPI	697 NFkB inh	Mdm2-MdmX conf	FLuc counter
Cc1ccc2cccc(NC(=O)c3ccc(Br)o3)c2n1	0	0	0	61	0	63	55
O=C(N/N=C/c1ccc(Br)s1)c1ccco1	0	0	0	0	0	-	-
N#CC1=C(N)C(C#N)(C#N)C(c2cccnc2)C2CCCC=C12 (stereo not given)	-	0	-	0	0	-	-
Cc1cc(F)ccc1-c1cc(C(=O)NCc2cccc(C(F)(F)F)c2)[nH]n1	-	-	0	-	-	-	-
COc1ccccc1-c1nc(SCC(=O)N2CCC(C(N)=O)CC2)n[nH]1	0	0	0	0	0	-	-
COc1cc(C2c3c(n[nH]c3C)C(=O)N2c2ccc(Br)cc2)ccc1O (stereo not given)	0	0	0	55.9	0	0	-
O=C(CCN=C1NS(=O)(=O)c2ccccc21)OCc1cccc(Cl)c1	0	0	0	0	0	-	-
Cc1ccccc1Nc1nc(N)nc(CCl)n1	0	0	0	93.6	0	91.2	40.1
COc1ccc(/C=N/NC(=O)c2nc(-c3ccccc3)cc(-c3ccccc3)n2)cc1OC	0	0	0	72.2	0	70.6	85.5
O=Nc1c(O)n(Cc2ccc(Cl)cc2Cl)c2ccccc12	0	0	0	0	0	-	-
COc1ccc(S(=O)(=O)N(C)C)cc1NC(=O)Cc1ccc(S(=O)(=O)N2CCOCC2)s1	0	0	0	0	0	-	-
Cc1c(C)n(C)c2ccc(C(=O)NCCCN3CCCC3)cc12	0	0	0	0	0	-	-
O=C(NCCN1CCOCC1)c1ccc2c(c1)N(Cc1ccccc1F)C(=O)c1ccccc1S2(=O)=O	0	0	0	0	0	-	-
CCCCN(CC)CCCNC(=O)c1cc2c(=O)n(CC)c3ccccc3c2s1	0	0	0	79	0	60	55
C[C@@H](NC(=O)c1[nH]cnc1C(=O)Nc1ccccc1)c1ccccc1	0	0	0	0	0	-	-
CC(C)CNC(=O)c1ccccc1N(Cc1ccccc1)S(C)(=O)=O	0	0	0	0	0	-	-
CC[C@]12c3[nH]c4ccc(Cl)cc4c3CCN1C(=O)[C@@H](CC(=O)NCc1cccc(C(F)(F)F)c1)C[C@@H]2C(=O)N1CCN(C(=O)c2ccco2)CC1	0	-	0	58	0	0	-
Cc1ccc(-c2csc(=Nc3cccnc3)n2CCCn2ccnc2)cc1C	0	0	0	71	0	75	0
COc1ccc(C2OCC(C)([N+](=O)[O-])CO2)cc1 (stereo not given)	0	-	0	-	-	-	-
COc1ccc(COc2cc(-c3cccc(OC)c3)nc3ccc(NC(=O)c4cccnc4)cc23)cc1	0	0	0	63	0	55	69
CCCCc1ccc(NC(=O)CSc2nc(=O)n(CCN(CC)CC)c3c2CCCC3)cc1	0	0	0	87	0	54	62
COc1ccc(-n2c(SCC(=O)Nc3ccccc3)nnc2-c2ccc(NS(=O)(=O)c3ccc(C)cc3)cc2)cc1	0	0	0	90.5	0	0	-
CCOc1cc(/C=C2/NC(=S)NC2=O)ccc1OCc1ccc([N+](=O)[O-])cc1	0	0	0	59.9	0	0	-
CC(=O)Nc1ccc(S(=O)(=O)NCC(=O)OCC(=O)N2CC(C)OC(C)C2)cc1 (stereo not given)	0	0	0	0	0	-	-
COc1ccc2nc3cc(Cl)ccc3c(Nc3cc(CN4CCCC4)c(O)c(CN4CCCC4)c3)c2n1	-	0	0	99	0	53	77
CCCCN(CC)CCNC(=O)c1cc2c(=O)n(CC)c3ccccc3c2s1	0	0	0	73	0	52	66

Source: PubChem BioAssay
